Conditions in all cases: Compound concentration 20.0 uM
Test [1] deals with Tyrosine-protein kinase ABL1 (Homo sapiens) (UniProt P00519).
Test [2] concerns the target Bromodomain-containing protein 4 (Homo sapiens) (UniProt O60885).
Test [3] deals with Cyclin-dependent kinase 2 (Homo sapiens) (UniProt P24941).
For test [4], the target named is Casein kinase I isoform delta (Homo sapiens) (UniProt P48730).
Test [5] concerns the target Glycogen synthase kinase-3 beta (Homo sapiens) (UniProt P49841).
The target in test [6] is Mitogen-activated protein kinase 1 (Homo sapiens) (UniProt P28482).
Sequence of Mitogen-activated protein kinase 1 (Homo sapiens) (P28482 whole entry): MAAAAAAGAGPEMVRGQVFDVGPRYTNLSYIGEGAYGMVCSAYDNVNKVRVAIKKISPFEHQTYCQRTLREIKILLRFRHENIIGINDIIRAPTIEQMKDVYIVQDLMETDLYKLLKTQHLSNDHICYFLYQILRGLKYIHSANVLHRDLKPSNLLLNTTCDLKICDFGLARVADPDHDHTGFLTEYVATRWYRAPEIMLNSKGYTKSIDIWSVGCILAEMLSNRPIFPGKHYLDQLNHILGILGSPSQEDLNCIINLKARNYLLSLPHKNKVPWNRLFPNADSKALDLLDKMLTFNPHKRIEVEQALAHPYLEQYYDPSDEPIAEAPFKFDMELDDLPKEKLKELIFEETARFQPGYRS
For test [7], the target named is T1, Aurora kinase A (Homo sapiens) (UniProt O14965).
T1 sequence (whole entry): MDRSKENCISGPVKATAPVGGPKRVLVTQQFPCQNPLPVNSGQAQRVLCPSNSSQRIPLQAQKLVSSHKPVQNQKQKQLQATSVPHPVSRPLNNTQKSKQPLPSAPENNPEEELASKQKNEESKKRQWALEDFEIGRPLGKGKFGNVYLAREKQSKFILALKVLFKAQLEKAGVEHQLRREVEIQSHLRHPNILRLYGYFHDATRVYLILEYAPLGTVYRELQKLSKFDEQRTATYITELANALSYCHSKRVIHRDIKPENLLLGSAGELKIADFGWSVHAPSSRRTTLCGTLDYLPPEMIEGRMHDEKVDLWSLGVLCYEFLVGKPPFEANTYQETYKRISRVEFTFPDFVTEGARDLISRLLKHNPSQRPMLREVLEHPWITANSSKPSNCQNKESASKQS

For test [8], the target named is T2, Transcription intermediary factor 1-alpha (Homo sapiens) (UniProt O15164).
T2 sequence (whole entry): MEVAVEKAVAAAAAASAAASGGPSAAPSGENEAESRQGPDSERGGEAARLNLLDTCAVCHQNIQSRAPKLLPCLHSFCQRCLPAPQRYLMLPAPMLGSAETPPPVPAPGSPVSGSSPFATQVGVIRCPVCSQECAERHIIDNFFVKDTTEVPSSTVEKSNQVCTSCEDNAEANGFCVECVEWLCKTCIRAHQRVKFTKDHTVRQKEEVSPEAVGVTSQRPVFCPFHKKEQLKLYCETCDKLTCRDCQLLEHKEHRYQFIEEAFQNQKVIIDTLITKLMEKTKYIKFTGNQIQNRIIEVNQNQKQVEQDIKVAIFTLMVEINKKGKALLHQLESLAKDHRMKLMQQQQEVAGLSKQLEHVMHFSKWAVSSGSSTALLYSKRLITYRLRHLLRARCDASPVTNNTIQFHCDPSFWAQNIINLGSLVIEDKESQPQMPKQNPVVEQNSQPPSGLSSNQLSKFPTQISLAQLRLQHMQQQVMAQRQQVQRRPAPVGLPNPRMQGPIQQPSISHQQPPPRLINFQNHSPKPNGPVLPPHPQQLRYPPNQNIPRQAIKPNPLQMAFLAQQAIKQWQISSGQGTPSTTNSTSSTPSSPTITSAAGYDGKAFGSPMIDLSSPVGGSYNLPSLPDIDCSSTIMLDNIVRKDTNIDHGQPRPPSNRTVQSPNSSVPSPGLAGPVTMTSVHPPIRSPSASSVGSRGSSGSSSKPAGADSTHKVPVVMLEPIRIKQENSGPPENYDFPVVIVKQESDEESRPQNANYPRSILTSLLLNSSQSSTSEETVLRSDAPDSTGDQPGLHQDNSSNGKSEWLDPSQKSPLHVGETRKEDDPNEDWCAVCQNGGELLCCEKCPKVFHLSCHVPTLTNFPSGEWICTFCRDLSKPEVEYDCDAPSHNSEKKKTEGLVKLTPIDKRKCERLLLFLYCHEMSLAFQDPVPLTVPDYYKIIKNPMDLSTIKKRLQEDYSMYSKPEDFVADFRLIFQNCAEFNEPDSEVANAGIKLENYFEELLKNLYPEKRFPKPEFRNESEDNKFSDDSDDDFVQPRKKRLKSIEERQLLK

Structures are written as SMILES. Non-standard residues stand in square brackets, D forms with d. Residues, ends and D or L forms follow the SMILES beside them. *: point of attachment. Tyr(3-Cl) = N[C@@H](Cc1ccc(O)c(Cl)c1)C(=O)O; Benzoyl(3,5-Cl2) = O=C(c1cc(Cl)cc(Cl)c1)*; Lys(Et2) = CCN(CC)CCCC[C@H](N)C(=O)O; Gly(cPent) = N[C@H](C(=O)O)C1CCCC1; NH(propargyl) = C#CCN*

One may read the ΔTm as the shift of the melting midpoint relative to a reference.

Sequence of Tyrosine-protein kinase ABL1 (Homo sapiens) (P00519 whole entry): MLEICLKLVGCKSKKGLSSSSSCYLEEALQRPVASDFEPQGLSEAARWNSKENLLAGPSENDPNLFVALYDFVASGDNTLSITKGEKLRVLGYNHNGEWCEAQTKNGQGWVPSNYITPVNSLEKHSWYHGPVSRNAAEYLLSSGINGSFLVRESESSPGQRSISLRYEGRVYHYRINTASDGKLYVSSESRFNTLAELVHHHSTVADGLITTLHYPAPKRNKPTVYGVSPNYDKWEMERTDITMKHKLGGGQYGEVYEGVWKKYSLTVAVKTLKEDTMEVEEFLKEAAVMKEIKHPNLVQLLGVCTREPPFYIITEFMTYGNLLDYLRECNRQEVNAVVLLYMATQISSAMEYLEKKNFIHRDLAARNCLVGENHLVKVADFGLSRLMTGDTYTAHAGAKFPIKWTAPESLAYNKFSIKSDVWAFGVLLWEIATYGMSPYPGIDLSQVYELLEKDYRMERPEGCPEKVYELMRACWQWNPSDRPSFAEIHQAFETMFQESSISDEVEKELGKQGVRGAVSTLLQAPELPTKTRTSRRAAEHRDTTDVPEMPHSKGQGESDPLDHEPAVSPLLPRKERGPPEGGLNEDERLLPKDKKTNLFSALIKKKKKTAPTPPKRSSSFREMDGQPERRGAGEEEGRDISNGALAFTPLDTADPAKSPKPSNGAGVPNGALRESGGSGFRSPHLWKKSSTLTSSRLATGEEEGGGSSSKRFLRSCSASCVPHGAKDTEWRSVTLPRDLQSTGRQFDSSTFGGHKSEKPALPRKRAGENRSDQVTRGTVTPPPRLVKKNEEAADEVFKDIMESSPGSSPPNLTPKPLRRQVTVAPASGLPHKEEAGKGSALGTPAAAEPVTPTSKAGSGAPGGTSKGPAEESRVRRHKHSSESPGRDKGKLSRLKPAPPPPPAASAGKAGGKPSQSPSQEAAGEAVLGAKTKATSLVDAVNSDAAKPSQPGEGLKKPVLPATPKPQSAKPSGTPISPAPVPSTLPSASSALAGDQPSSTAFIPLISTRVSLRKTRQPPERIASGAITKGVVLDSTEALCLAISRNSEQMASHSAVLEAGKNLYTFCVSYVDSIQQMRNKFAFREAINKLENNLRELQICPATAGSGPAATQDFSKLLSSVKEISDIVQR
Sequence of Casein kinase I isoform delta (Homo sapiens) (P48730 whole entry, looked up, canonical isoform): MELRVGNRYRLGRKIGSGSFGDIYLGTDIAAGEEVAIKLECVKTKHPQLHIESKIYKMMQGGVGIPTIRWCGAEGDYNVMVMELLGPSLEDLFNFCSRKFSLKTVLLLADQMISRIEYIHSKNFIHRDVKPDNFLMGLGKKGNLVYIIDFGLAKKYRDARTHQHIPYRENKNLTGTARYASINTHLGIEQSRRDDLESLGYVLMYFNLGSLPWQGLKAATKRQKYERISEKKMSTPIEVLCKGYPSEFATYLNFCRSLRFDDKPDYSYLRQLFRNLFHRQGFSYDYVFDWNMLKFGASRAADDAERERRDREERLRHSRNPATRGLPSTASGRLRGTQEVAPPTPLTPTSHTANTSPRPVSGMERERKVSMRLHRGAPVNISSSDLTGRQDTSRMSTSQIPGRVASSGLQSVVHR
Sequence of Glycogen synthase kinase-3 beta (Homo sapiens) (P49841 whole entry, looked up): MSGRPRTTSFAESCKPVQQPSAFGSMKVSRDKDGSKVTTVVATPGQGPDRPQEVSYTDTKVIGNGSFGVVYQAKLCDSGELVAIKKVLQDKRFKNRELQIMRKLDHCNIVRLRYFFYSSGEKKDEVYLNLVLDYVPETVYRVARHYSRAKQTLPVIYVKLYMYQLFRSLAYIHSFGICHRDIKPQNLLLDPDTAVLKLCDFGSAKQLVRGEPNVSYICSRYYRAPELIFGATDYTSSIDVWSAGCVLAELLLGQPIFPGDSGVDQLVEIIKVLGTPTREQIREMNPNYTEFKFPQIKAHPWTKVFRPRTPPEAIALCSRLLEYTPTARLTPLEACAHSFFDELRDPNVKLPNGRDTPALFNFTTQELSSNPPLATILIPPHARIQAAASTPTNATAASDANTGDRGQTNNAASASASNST

On to `O=C(COc1ccc(-c2oc3cc(O)c(C(=O)O)cc3c2C#Cc2cccc(Cl)c2)cc1)NC1CC1`, for which the ΔTm in test [1] is 0.23 °C; in test [2], -1.93 °C; in test [3], 0.55 °C; in test [4], 0.15 °C; in test [5], -0.41 °C; in test [6] it was -0.57 °C. Further, the ΔTm in test [7] is -0.11 °C; in test [8], -0.84 °C.
On to `COc1ccc(CC[C@H]2CCC[C@@H](CCc3ccc(OC)cc3)N2C[C@@H](O)CO)cc1`, for which the ΔTm was 0.7 °C in test [1]; -3.11 °C in test [2]; 0.11 °C in test [3]; -0.1 °C in test [4]; -0.21 °C in test [5]; 0.31 °C in test [6]. Moreover, the results for the shift in melting temperature (ΔTm) in test [7] and in test [8] were -2.3 °C and -0.71 °C, respectively.
Regarding `CC(C)CCn1c(CN2CCN(C(=O)C3CC3)CC2)nc2c1c(=O)n(C)c(=O)n2C`, the ΔTm was 0.68 °C in test [1]; -2.93 °C in test [2]; 0.17 °C in test [3]; -0.39 °C in test [4]; -0.45 °C in test [5]; 0.11 °C in test [6]. For the same compound, the ΔTm in test [7] was -2.45 °C; in test [8], 0.08 °C.
On to `Cc1[nH]c2c(N3CCO[C@H](CO)C3)c(C#N)c(C(F)(F)F)nc2c1Cl`, for which the ΔTm in test [1] was 0.59 °C; in test [2], -1.62 °C; in test [3], 1.92 °C; in test [4] it was 0.2 °C; in test [5], 1.93 °C; in test [6], 1.85 °C. For the same compound, the ΔTm in test [7] is -1.95 °C; in test [8], -1.25 °C.
With `Cc1cc(Cn2c(=O)n(Cc3cnc(C)s3)c(=O)c3cc(S(=O)(=O)NC4(C)CC4)ccc32)n(C)n1`, the ΔTm in test [1] was 0.2 °C; in test [2], -4.6 °C; in test [3], 0.24 °C; in test [4], 0.39 °C; in test [5] it was -0.6 °C; in test [6], 0.1 °C. Moreover, the figures for the ΔTm in test [7] and in test [8] were -3.34 °C and -1.26 °C, respectively.
Consider `Cc1cc(-c2ccccc2)cc(C(=O)NNS(=O)(=O)c2ccccc2)c1F`, for which the ΔTm in test [1] was 0.58 °C; in test [2], -6.22 °C; in test [3] it was -3.62 °C; in test [4] it was 0.42 °C; in test [5], -3.1 °C; in test [6], 0 °C. Also, the figures for the ΔTm in test [7] and in test [8] were -4.21 °C and -1.85 °C, respectively.
As for `O=C(NCCCOc1ccc2[nH]c(=O)ccc2c1)N(C1CC1)[C@@H]1CCCC[C@H]1O`, the thermal shift (ΔTm) is 0.31 °C in test [1]; -0.85 °C in test [2]; -0.14 °C in test [3]; -0.05 °C in test [4]; -0.66 °C in test [5]; 0.1 °C in test [6]. Moreover, the ΔTm is -2.39 °C in test [7] and 0.02 °C in test [8].
On to `COc1ccc(-c2ccc3c(c2)COC3=O)n2nc(C3(C(=O)OCC(C)C)CC3)nc12`, for which the ΔTm is 0.4 °C in test [1]; 2.58 °C in test [2]; 0.54 °C in test [3]; 0.04 °C in test [4]; -0.38 °C in test [5]; 1.36 °C in test [6]. Also, the ΔTm in test [7] is -1.67 °C; in test [8] it was 0.5 °C.
For the compound `COc1ccc(-n2c(SCCCN3C(=O)c4cccc5cccc(c45)C3=O)nnc2-c2ccncc2)cc1`, the ΔTm in test [1] was 0.68 °C; in test [2], -3.3 °C; in test [3], -0.02 °C; in test [4], 0.26 °C; in test [5], -0.45 °C; in test [6], 0.07 °C. The ΔTm is -1.38 °C in test [7] and 0.1 °C in test [8].
Turning to `C#CCNC(=O)[C@H](CO)NC(=O)[C@H](CCCCN(CC)CC)NC(=O)[C@@H](NC(=O)[C@@H](NC(=O)[C@H](Cc1ccc(O)c(Cl)c1)NC(=O)c1cc(Cl)cc(Cl)c1)C1CCCC1)[C@@H](C)CC` ({Benzoyl(3,5-Cl2)}-[Tyr(3-Cl)][Gly(cPent)]I[Lys(Et2)]S-{NH(propargyl)}), the ΔTm was 0.75 °C in test [1]; -3.03 °C in test [2]; 0.1 °C in test [3]; 0.08 °C in test [4]; -0.72 °C in test [5]; 0.49 °C in test [6]. Also, the shift in melting temperature (ΔTm) in test [7] was -2.28 °C; in test [8], 0 °C.
As for `O=C(O)C1=CCCN(CCON=C(c2ccccc2)c2ccccc2)C1`, the ΔTm in test [1] was 0.08 °C; in test [2] it was -0.61 °C; in test [3] it was 0.73 °C; in test [4], -0.14 °C; in test [5], 0 °C; in test [6], 0.02 °C. For the same compound, the ΔTm was -1.31 °C in test [7] and 1.41 °C in test [8].
`N#C[C@@H]1CCCN1C(=O)[C@@H]1CCCN1C(=O)CCCc1ccccc1`: the ΔTm in test [1] is 0.07 °C; in test [2], -2.61 °C; in test [3], 0.09 °C; in test [4], 0.05 °C; in test [5], -0.27 °C; in test [6], 0.11 °C. In addition, the ΔTm in test [7] was -1.43 °C; in test [8] it was -0.5 °C.
Turning to `Cc1ccc2c(c1)nc(/C=C/c1cccc3cccnc13)n2-c1cccc(OCCCN2CCN(C)CC2)c1`, the ΔTm is 0.62 °C in test [1]; -5.41 °C in test [2]; -0.28 °C in test [3]; -0.14 °C in test [4]; -0.72 °C in test [5]; 0.14 °C in test [6]. The ΔTm in test [7] is -2.49 °C; in test [8] it was 1.41 °C.
Turning to `Cc1cc(/N=N/c2ccc(S(=O)(=O)NC3CCCC3)cc2)c(N)cc1O`, the ΔTm is 0.4 °C in test [1]; 7.29 °C in test [2]; 4.93 °C in test [3]; 1.1 °C in test [4]; 4.28 °C in test [5]; 2.73 °C in test [6]. In addition, the ΔTm in test [7] was determined as 0.42 °C; in test [8], 2.48 °C.
On to `CCc1c(-c2ccccc2)c(-c2ccccc2)nn1-c1ccccc1-c1cccc(OCC(=O)O)c1`, for which the ΔTm in test [1] is -0.2 °C; in test [2], -8.88 °C; in test [3], -1.12 °C; in test [4], -2.01 °C; in test [5], 0 °C; in test [6] it was -0.5 °C. The ΔTm in test [7] is -3.9 °C; in test [8], -3.28 °C.
For `Cn1cc(-c2ccncc2)c(-c2ccc(OCc3ccc4ccccc4n3)cc2)n1`, the ΔTm in test [1] was 0.66 °C; in test [2], -0.49 °C; in test [3], -0.35 °C; in test [4] it was 1.79 °C; in test [5], 0 °C; in test [6], 0.13 °C. The ΔTm in test [7] came to 2.06 °C; in test [8], 0.65 °C.

For the origin of these results see ChEMBL document CHEMBL5724796, “Tm Shift (DSF) assay results for EUbOPEN Chemogenomics Library” (2024).
